Laboratory results as given in PubChem BioAssay (Tox21).
Unmarked numbers belong to inactive results. Where a call stands in place of a potency, no number is given. Activity calls are given as the source filed them. Unless noted, calls come from the whole dose curve; as a rule, active = well fitted curve in the direction sought with a large enough effect in the repeat runs; inconclusive = weak or mixed curves; inactive = no such curve, though single readings can be large; an effect the other way counts as inactive or inconclusive.

Columns and labels:
[1] = qHTS assay to identify small molecule antagonists of the thyroid receptor (TR) signaling pathway - cell viability counter screen (AID 743064); note: nearly all actives have a fitted effect of over 50% in size
How it was run: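 Plate GH3.TRE-Luc cells; incubate 4 h at 37 °C; add compound, then T3 to 1 nM final; incubate 23.5 h; add CellTiter-Fluor; incubate 30 min at 37 °C, 5% CO2; read fluorescence.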

[2] = qHTS assay to identify small molecule antagonists of the thyroid receptor (TR) signaling pathway (AID 743065); note: nearly all actives have a fitted effect of over 55% in size
How it was run: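 Antagonism measured as loss of luciferase signal in GH3 cells stably carrying a TRE-luciferase reporter, co-treated with compound and T3 (1 nM final) for 23.5 h at 37 C. Viability was read in the same well by CellTiter-Fluor.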

[3] = tested on: thyroid hormone receptor (rat, GH3 cells); assay: qHTS assay to identify small molecule agonists of the thyroid receptor (TR) signaling pathway (AID 743066; calls by dose curve)
[4] = target: Estrogen receptor (Homo sapiens) (UniProt P03372); assay: qHTS assay to identify small molecule antagonists of the estrogen receptor alpha (ER-alpha) signaling pathway (AID 743069; active = well fitted curve in the direction sought with a large enough effect in the signal ratio in the repeat runs, not every such curve was filed as active; inconclusive = weak or mixed curves, or effect the other way; inactive = no such curve, though single readings can be large or run the other way; the % refers to the signal ratio; note: potency is the fitted concentration of half-maximal effect)
How it was run: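 Fluorescence intensity from a beta-lactamase FRET substrate served as the read-out. Cells: HEK293 with stably integrated ER-alpha-UAS-bla reporter. Agonist 17beta-estradiol was co-added with compounds; incubation 18 hr at 37C, substrate 2 hr at room temperature.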

[5] = qHTS assay to identify small molecule antagonists of the estrogen receptor alpha (ER-alpha) signaling pathway - cell viability counter screen (AID 743074; calls by dose curve; note: nearly all actives have a fitted effect of over 45% in size)
[6] = target: Estrogen receptor (Homo sapiens) (UniProt P03372); assay: qHTS assay to identify small molecule agonists of the estrogen receptor alpha (ER-alpha) signaling pathway (AID 743075; calls by dose curve)
[7] = target: Estrogen receptor (Homo sapiens) (UniProt P03372); assay: qHTS assay to identify small molecule agonists of the estrogen receptor alpha (ER-alpha) signaling pathway using the BG1 cell line (AID 743079); conditions: BG1Luc4E2 cells, ERE-luciferase agonist, 22 h; activation: at 70.3 µM (top of the series); note: nearly all actives have a fitted effect of over 20% in size
[8] = qHTS assay to identify small molecule antagonists of the estrogen receptor alpha (ER-alpha) signaling pathway using the BG1 cell line (AID 743080; calls by dose curve;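 note: BG1 cells stimulated with 17beta-estradiol alongside compound; nearly all actives have a fitted effect of over 25% in size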)
How it was run: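 Luciferase inhibition measured with ONE-Glo after 30 min at RT in BG1Luc4E2 cells given test compounds and 17beta-estradiol for 21.5 h at 37 C; CellTiter-Fluor viability read in the same wells beforehand.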

[9] = qHTS assay to identify small molecule antagonists of the estrogen receptor alpha (ER-alpha) signaling pathway using the BG1 cell line - cell viability counter screen (AID 743081);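 note: compound given together with 17beta-estradiol as the ER stimulus; nearly all actives have a fitted effect of over 45% in size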; note: potency is the fitted concentration of half-maximal effect
Aromatase (Homo sapiens) = Aromatase (Homo sapiens) (UniProt P11511); assay: qHTS assay to identify aromatase inhibitors (AID 743083); note: nearly all actives have a fitted effect of over 55% in size; note: potency is the fitted concentration of half-maximal effect
[10] = qHTS assay to identify aromatase inhibitors - cell viability counter screen (AID 743084);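 note: cells stimulated with testosterone during compound exposure; nearly all actives have a fitted effect of over 55% in size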; note: potency is the fitted concentration of half-maximal effect
[11] = target: Aryl hydrocarbon receptor (Homo sapiens) (UniProt P35869); assay: qHTS assay to identify small molecule that activate the aryl hydrocarbon receptor (AhR) signaling pathway (AID 743085);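 note: HG2L7.5c1 human HepG2 liver cells with stably integrated DRE-driven firefly reporter; nearly all actives have a fitted effect of over 15% in size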
How it was run: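 Steps: seed HepG2-AhR-luc cells; allow 5 h at 37C; pin-transfer test compound or vehicle; incubate 24 h at 37C; add viability dye (30 min, 37C) and read fluorescence; add luciferase substrate (30 min, RT) and read luminescence.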

[12] = qHTS assay to identify small molecule that activate the aryl hydrocarbon receptor (AhR) signaling pathway - cell viability counter screen (AID 743086); note: nearly all actives have a fitted effect of over 45% in size; note: potency is the fitted concentration of half-maximal effect
How it was run: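 Cytotoxicity counter screen: CellTiter-Fluor signal (30 min, 37 C) in 4000 HepG2 cells/well carrying the DRE-luciferase reporter, following 24 h compound exposure at 37 C.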

[13] = target: Peroxisome proliferator-activated receptor gamma (Homo sapiens) (UniProt P37231); assay: qHTS assay to identify small molecule agonists of the peroxisome proliferator-activated receptor gamma (PPARg) signaling pathway (AID 743094; active = well fitted activation curve with a large enough effect in the signal ratio in the repeat runs, not every such curve was filed as active; inconclusive = weak or mixed curves, or effect the other way; inactive = no such curve, though single readings can be large or run the other way; the % refers to the signal ratio)
How it was run: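 Reporter activation was scored by fluorescence of cleaved LiveBLAzer B/G substrate (1 h, room temperature) in PPARg-bla HEK293H cells previously treated 17 h at 37C with DMSO-dissolved compounds.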

[14] = target: Nuclear receptor subfamily 1 group I member 2 (Rattus norvegicus) (UniProt Q9R1A7); assay: Rat pregnane X receptor (rPXR) activation by small molecules, qHTS assay (AID 1346983); conditions: rPXR luciferase reporter cells, One-Glo luminescence, 24 h; max activation: stronger effect = higher value; note: nearly all actives have a fitted effect of over 20% in size
How it was run: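 Luminescent readout (One-Glo luciferase, 30 min room temperature) followed 24 hr compound treatment at 37 C of rPXR cells plated 2,000 per well and preincubated 5hr; qHTS format with compounds delivered in DMSO.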

[15] = target: Nuclear receptor subfamily 1 group I member 2 (Homo sapiens) (UniProt O75469); assay: CYP3A4 induction through human pregnane X receptor (PXR) by small molecules, qHTS assay (AID 1346984); note: nearly all actives have a fitted effect of over 40% in size
How it was run: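 Induction measured in HepG2-based DPX-2 cells co-expressing human PXR and a CYP3A4 promoter-driven luciferase. After a 24-hour compound exposure, cells received CYP3A4 luciferin substrate at 3uM final for 3 hours, and light output was then recorded.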

[16] = target: Nuclear receptor subfamily 1 group I member 2 (Homo sapiens) (UniProt O75469); assay: Human pregnane X receptor (PXR) activation by small molecules, qHTS assay (AID 1346985); note: nearly all actives have a fitted effect of over 40% in size
How it was run: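 DPX-2 cells (HepG2 co-transfected with a PXR response element and a CYP3A4-promoter luciferase construct) were seeded at 2,000 per well, rested 5 hr at 37C, then exposed to DMSO-dissolved compounds for 24 hr. Activation was read as luciferase luminescence.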

[17] = qHTS assay to identify small molecule phospholipidosis (PLD) inducers (AID 1259344; active = well fitted curve in the direction sought with a large enough effect; inconclusive = small, poorly fitted or top-dose-only effect, or another doubt; inactive = no such curve, though single readings can be large; an effect the other way counts as inactive or inconclusive)
How it was run: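 Accumulated phospholipid, stained red by LipidTOX during 24 h compound treatment of HepG2 cells at 37 C, is quantified from images as pit number and intensity, normalised per cell using Hoechst-stained nuclei.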

Sequence of Aryl hydrocarbon receptor (Homo sapiens) (P35869 whole entry, looked up): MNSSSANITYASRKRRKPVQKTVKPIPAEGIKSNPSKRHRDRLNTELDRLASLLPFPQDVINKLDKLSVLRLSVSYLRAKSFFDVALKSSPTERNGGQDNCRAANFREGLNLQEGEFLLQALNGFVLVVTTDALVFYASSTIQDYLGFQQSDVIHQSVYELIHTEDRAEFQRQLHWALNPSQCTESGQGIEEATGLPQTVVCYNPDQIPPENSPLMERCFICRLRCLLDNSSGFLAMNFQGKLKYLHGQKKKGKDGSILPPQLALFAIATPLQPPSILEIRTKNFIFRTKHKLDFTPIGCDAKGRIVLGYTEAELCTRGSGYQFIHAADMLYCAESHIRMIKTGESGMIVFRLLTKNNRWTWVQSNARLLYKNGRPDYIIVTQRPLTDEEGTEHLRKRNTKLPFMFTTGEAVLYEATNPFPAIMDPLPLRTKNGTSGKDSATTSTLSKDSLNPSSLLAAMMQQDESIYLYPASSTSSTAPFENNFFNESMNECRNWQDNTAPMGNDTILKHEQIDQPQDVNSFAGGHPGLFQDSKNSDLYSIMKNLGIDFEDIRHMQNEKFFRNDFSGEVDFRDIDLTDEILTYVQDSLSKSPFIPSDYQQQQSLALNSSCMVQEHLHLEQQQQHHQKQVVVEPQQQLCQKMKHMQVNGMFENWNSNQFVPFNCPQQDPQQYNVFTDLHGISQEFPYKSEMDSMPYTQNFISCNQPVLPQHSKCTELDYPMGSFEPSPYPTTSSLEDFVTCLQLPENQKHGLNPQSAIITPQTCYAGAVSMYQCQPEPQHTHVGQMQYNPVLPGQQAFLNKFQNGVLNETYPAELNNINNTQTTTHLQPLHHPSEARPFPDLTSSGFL
Sequence of Aromatase (Homo sapiens) (P11511 whole entry, looked up): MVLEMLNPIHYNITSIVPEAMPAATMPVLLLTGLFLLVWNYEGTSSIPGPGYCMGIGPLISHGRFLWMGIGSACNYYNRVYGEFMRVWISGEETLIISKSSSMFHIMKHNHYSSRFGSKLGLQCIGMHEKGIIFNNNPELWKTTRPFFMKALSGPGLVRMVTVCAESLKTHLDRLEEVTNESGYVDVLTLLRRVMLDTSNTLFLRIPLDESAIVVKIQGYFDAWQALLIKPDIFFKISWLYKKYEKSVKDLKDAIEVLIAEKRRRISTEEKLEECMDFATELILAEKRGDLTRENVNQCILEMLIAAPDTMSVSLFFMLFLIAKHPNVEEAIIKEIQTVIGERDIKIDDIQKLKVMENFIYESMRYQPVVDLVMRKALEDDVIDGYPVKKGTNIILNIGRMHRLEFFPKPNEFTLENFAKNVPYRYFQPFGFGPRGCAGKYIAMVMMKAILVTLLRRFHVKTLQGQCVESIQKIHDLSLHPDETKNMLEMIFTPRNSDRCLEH
Sequence of Peroxisome proliferator-activated receptor gamma (Homo sapiens) (P37231 whole entry, looked up): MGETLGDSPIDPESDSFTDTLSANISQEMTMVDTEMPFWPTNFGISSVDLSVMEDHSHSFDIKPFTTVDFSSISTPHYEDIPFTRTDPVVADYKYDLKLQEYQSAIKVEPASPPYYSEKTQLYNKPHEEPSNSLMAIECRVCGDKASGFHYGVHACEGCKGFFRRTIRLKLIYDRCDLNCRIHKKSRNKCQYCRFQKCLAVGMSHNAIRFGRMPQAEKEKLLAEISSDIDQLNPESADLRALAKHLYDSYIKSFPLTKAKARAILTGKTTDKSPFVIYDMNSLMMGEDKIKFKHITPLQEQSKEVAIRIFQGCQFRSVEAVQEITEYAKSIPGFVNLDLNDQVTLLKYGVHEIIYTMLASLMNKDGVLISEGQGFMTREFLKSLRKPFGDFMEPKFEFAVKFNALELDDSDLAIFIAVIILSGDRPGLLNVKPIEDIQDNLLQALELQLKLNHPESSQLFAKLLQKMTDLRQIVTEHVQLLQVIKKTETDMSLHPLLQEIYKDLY
Sequence of Nuclear receptor subfamily 1 group I member 2 (Rattus norvegicus) (Q9R1A7 whole entry, looked up): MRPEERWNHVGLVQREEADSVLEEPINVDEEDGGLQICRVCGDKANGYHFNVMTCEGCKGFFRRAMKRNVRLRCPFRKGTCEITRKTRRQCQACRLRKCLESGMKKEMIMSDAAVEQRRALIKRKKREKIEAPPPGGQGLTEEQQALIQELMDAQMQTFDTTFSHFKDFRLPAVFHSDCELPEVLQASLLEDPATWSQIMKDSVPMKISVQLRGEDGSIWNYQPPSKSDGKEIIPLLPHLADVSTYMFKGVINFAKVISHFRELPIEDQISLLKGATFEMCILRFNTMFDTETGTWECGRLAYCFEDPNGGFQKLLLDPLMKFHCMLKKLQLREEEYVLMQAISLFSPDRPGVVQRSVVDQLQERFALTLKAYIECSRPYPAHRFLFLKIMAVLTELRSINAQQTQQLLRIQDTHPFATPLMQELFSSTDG
Sequence of Estrogen receptor (Homo sapiens) (P03372 whole entry, looked up): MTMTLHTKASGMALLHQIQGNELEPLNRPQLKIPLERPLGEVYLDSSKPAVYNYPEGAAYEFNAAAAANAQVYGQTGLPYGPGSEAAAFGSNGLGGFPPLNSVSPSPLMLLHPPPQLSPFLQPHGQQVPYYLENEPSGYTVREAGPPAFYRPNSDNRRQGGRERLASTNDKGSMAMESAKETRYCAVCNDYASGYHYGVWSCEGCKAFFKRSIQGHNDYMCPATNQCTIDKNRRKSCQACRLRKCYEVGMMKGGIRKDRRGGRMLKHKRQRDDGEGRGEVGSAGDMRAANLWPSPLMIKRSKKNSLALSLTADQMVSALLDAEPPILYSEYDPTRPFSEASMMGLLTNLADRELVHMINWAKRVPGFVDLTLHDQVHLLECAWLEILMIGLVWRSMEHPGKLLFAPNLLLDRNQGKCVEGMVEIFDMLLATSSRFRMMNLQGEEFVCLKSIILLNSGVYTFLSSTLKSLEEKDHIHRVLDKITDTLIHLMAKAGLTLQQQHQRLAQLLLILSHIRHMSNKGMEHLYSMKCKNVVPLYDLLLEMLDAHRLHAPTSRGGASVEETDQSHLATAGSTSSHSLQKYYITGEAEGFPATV

| SMILES | Potency [1] | Potency [2] | Potency [3] | Potency [4] | Potency [5] | Potency [6] | Potency [7] | Potency [8] | Potency [9] | Potency (Aromatase (Homo sapiens)) | Potency [10] | Potency [11] | Potency [12] | Potency [13] | max activation [14] [%] | Potency [15] | Potency [16] | Potency [17] | PLD induction [17] |
| --- | --- | --- | --- | --- | --- | --- | --- | --- | --- | --- | --- | --- | --- | --- | --- | --- | --- | --- | --- |
| O=C(O)CC/C=C\CC[C@@H]1[C@@H](N2CCCCC2)[C@@H](O)C[C@@H]1OCc1ccc(-c2ccccc2)cc1 | inactive | inactive | inactive | inactive | inactive | inactive | inactive | inactive | inactive | inactive | inactive | inactive | inactive | inactive | -6.46 | inactive | inactive |  |  |
| COc1ccc(C(=O)Nc2ccccc2CCC2CCCCN2C)cc1 (centres undefined) |  |  |  | inactive |  | inactive |  | inactive | 2.98 µM (active) | inactive |  |  |  | inactive |  |  |  | inactive |  |
| CC(=O)N[C@@H](C=O)[C@@H](O)[C@H](O)[C@H](O)CO | inactive | inactive | inactive | inactive | inactive | inactive | inactive | inactive | inactive | inactive | inactive | inactive | inactive | inactive | -0.914 | inactive | inactive |  |  |
| CN1CC(O)c2cc(N=NC(N)=O)c(O)cc21 (centres undefined) |  |  |  | inactive | inactive | inactive | inactive |  | inactive | inactive |  | inactive |  | inactive |  |  |  | inactive |  |
| COC(=O)C1=C(C#N)NC(C)=C(C(=O)OC(C)C)C1c1cccc([N+](=O)[O-])c1 (centres undefined) |  |  |  |  | inactive | inactive | inactive | inactive | inactive | 29.8 µM (active) |  | inactive |  |  |  |  |  | inactive |  |
| Cc1nc(NS(=O)(=O)c2ccc(N)cc2)nc(C)c1Br | inactive | inactive | inactive | inactive | inactive | inactive | inactive | inactive | inactive | inactive | inactive | inactive | inactive | inactive | -1.45 | inactive | inactive |  |  |
| CC(C)[C@@H]1CC[C@@H](C)C[C@H]1OC(=O)c1ccccc1O | inactive | inactive | inactive | inactive | inactive | inactive | inactive | inactive |  | inactive | inactive | inactive | inactive | inactive | -0.772 | inactive | inactive |  |  |
| OC[C@H]1O[C@@H](O[C@H]2[C@H](O)[C@@H](O)[C@H](O)O[C@@H]2CO)[C@H](O)[C@@H](O)[C@@H]1O | inactive | inactive | inactive | inactive | inactive | inactive | inactive | inactive | inactive | inactive | inactive |  | inactive | inactive | -4.71 | inactive | inactive |  |  |
| Nc1c(Br)cc(Br)cc1CNC1CCC(O)CC1 (centres undefined) |  |  |  | inactive | inactive | inactive | inactive | inactive | inactive | inactive | inactive | inactive | inactive | inactive |  |  |  | inactive |  |
| NC(Cc1ccccc1)C(=O)O (centres undefined) | inactive | inactive | inactive | inactive | inactive | inactive |  | inactive | inactive | inactive | inactive |  | inactive | inactive | 14.8 | inactive | inactive |  |  |
| CO[C@H]1C[C@H](O[C@H]2[C@H](C)[C@@H](O[C@@H]3O[C@H](C)C[C@H](N(C)C)[C@H]3OC(C)=O)[C@@H](C)C[C@]3(CO3)C(=O)[C@H](C)[C@@H](OC(C)=O)[C@@H](C)[C@@H](C)OC(=O)[C@@H]2C)O[C@@H](C)[C@@H]1OC(C)=O |  |  |  |  | inactive |  |  |  | inactive | inactive | inactive | inactive | inactive | inactive |  |  |  | inactive |  |
| CO[C@H]1C=CO[C@@]2(C)Oc3c(C)c(O)c4c(O)c(c(/C=N/N5CCN(C6CCCC6)CC5)c(O)c4c3C2=O)NC(=O)/C(C)=C\C=C[C@H](C)[C@H](O)[C@@H](C)[C@@H](O)[C@@H](C)[C@H](OC(C)=O)[C@@H]1C |  |  |  | 19 µM [inconclusive] (active) | inactive | inactive |  |  | 26.6 µM (active) | 33.5 µM (active) | 23.7 µM (active) |  | 26.6 µM (active) |  |  |  |  | inactive |  |
| CC(O)[C@@H]1NC(=O)[C@H](CCCCN)NC(=O)[C@@H](Cc2c[nH]c3ccccc23)NC(=O)[C@H](Cc2ccccc2)NC(=O)[C@@H](NC(=O)[C@H](N)Cc2ccccc2)CSSC[C@@H](C(=O)N[C@H](CO)[C@@H](C)O)NC1=O (some centres undefined) |  |  |  |  | inactive | inactive |  | inactive | inactive | inactive | inactive | inactive | inactive | inactive |  |  |  | inactive |  |
| O=C(Cn1c(=O)sc2ccc(Cl)cc21)N1CCN(CCO)CC1 |  |  |  |  | inactive |  |  |  | inactive | inactive | inactive | inactive | inactive | inactive |  |  |  |  | 3.19% [at 7.66 µM] |
| COc1cc(Br)c(C[N+]2(CCOCCC3CCC4CC3C4(C)C)CCOCC2)cc1OC (centres undefined) |  |  |  | inactive | inactive | inactive | inactive | inactive | inactive |  | inactive | inactive | inactive | inactive |  |  |  | inactive |  |
